Laboratory results as given in PubChem BioAssay (Tox21).
A number with no mark means an inactive call. Inconclusive results are not listed. Entries that show only a call come without a potency. Calls of active or inactive are those of the source. Unless noted, the call rests on the fitted dose curve.

How the values were obtained:
[1] = Nuclear factor erythroid 2-related factor 2/antioxidant responsive element (Nrf2/ARE) small molecule agonists: qHTS cell viability counter screen in human keratinocytes (AID 1919968; active means well fitted curve in the direction sought with a large enough effect in the repeat runs; an effect the other way counts as inactive or inconclusive; further: nearly all actives have a fitted effect of over 55% in size)
Procedure, shortened: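 KeratinoSens cells (HaCaT keratinocytes stably carrying an ARE-luciferase reporter) were seeded at 1,500 cells/well and rested 5 h at 37 C/5% CO2. They were then exposed to compounds in DMSO for 23 h. Viability was read by CellTiter-Fluor fluorescence after 1 h.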

[2] = Nuclear factor erythroid 2-related factor 2/antioxidant responsive element (Nrf2/ARE) small molecule agonists: luciferase reporter gene qHTS assay in human keratinocytes (AID 1919969); further: nearly all actives have a fitted effect of over 35% in size; further: potency means the concentration at half of the fitted maximal effect
[3] = biological target: Gonadotropin-releasing hormone receptor (Homo sapiens) (UniProt P30968); experiment: Human gonadotropin-releasing hormone receptor (GnRHR) small molecule agonists, calcium flux assay in GnRHR-HEK293 cells (AID 1920063); further: nearly all actives have a fitted effect of over 35% in size
Sequence of Gonadotropin-releasing hormone receptor (Homo sapiens) (P30968 whole entry, looked up): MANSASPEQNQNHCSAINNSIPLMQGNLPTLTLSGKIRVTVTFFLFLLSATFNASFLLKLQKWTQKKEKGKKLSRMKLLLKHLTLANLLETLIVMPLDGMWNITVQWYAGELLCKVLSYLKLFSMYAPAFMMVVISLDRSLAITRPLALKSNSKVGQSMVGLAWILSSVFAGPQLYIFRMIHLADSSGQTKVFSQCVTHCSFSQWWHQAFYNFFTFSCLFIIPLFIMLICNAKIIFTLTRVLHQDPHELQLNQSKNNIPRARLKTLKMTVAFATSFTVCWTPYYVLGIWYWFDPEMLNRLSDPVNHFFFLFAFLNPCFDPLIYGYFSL
Procedure, shortened: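 HEK293 cells stably expressing human GnRHR were plated 18 h at 37 °C, loaded with calcium dye 1 h at 37 °C, then given compound in agonist mode; fluorescence (Ex/Em 480/540) read kinetically for 3 min at 1 s intervals.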

[4] = biological target: KiSS-1 receptor (Homo sapiens) (UniProt Q969F8); experiment: Human kisspeptin (KISS1R) small molecule agonists, calcium flux assay in KISS1R-HEK293 cells (AID 1920064; active means well fitted curve in the direction sought with a large enough effect in the repeat runs; an effect the other way counts as inactive or inconclusive)
Sequence of KiSS-1 receptor (Homo sapiens) (Q969F8 whole entry, looked up): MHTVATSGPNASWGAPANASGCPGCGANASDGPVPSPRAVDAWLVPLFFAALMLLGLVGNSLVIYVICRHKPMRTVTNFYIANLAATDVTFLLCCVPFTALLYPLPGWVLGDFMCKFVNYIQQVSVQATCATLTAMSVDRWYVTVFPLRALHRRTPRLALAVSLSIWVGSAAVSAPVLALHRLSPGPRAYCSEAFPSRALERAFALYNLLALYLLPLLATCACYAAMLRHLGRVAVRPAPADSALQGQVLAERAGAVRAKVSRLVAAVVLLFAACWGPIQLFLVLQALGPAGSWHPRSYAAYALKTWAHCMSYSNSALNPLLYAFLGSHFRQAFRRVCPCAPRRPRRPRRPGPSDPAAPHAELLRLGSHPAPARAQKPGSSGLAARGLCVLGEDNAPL
Procedure, shortened: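 HEK293 cells stably expressing human KISS1R were plated 18 h at 37 °C, loaded with calcium dye for 1 h at 37 °C, then given compound by pin tool. Fluorescence (Ex/Em 480/540) was read kinetically for 3 min.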

[5] = G protein-coupled receptor (GPCR) small molecule agonists, calcium flux assay: HEK293 wild type cell line counter screen (AID 1920065)
Procedure, shortened: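 Cells were plated and cultured 18 h at 37 C/5% CO2, then loaded with calcium dye for 1 h at 37 C. Compounds in DMSO were pin-transferred in agonist mode, and fluorescence (Ex/Em 480/540) was read kinetically for 3 min at 1 s intervals.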

[6] = p53 small molecule agonists, cell-based qHTS assay with human liver microsomes (AID 1963577);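 further: p53 response element beta-lactamase reporter cells with liver microsomes plus NADPH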
Procedure, shortened: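 HLM-supplemented p53RE-bla reporter assay: 16 h compound exposure at 37 C, microsomes and NADPH each 0.5 mg/mL final, read by fluorescence intensity.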

[7] = p53 small molecule agonists, cell-based qHTS assay with rat liver microsomes (AID 1963578)
Procedure, shortened: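 Quantitative HTS of the Tox21 10K library: p53RE-bla cells, rat liver microsomes plus NADPH at 0.5 mg/mL final each, 16 h at 37 C, beta-lactamase fluorescence detection.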

[8] = p53 small molecule agonists, cell-based qHTS assay with human liver microsomes: qHTS cell viability counter screen (AID 1963579); further: nearly all actives have a fitted effect of over 45% in size
Procedure, shortened: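 Viability of p53RE-bla cells is measured as CellTiter-Glo luminescence following a 16 h, 37 C incubation with compound, liver microsomes from human donors and NADPH.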

[9] = p53 small molecule agonists, cell-based qHTS assay with rat liver microsomes: qHTS cell viability counter screen (AID 1963580); further: nearly all actives have a fitted effect of over 45% in size
Procedure, shortened: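 In HCT-116 cells carrying a p53 response element-bla reporter, compounds were metabolically activated in situ by rat liver microsomes with NADPH over 16 h. Cell ATP content then served as the cytotoxicity measure.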

[10] = p53 small molecule agonists, cell-based qHTS assay: qHTS cell viability counter screen (AID 1963581); further: nearly all actives have a fitted effect of over 45% in size; further: potency means the concentration at half of the fitted maximal effect
Procedure, shortened: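 p53RE-bla HCT-116 cells were exposed to compounds for 16 h at 37 C; after the beta-lactamase FRET read in the same wells, CellTiter-Glo was added and luminescence (intracellular ATP) read after 30 min at room temperature.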

[11] = p53 small molecule agonists, cell-based qHTS assay (AID 1963582; active means well fitted activation curve with a large enough effect in the signal ratio in the repeat runs, not every such curve was filed as active; the % refers to the signal ratio)
Procedure, shortened: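 p53RE-bla beta-lactamase reporter cells rested 5 h at 37 C/5% CO2, then received compounds in DMSO by pin transfer and were incubated 16 h at 37 C. LiveBLAzer B/G FRET substrate was loaded for 2 h at room temperature before fluorescence reading.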

[12] = biological target: 5-hydroxytryptamine receptor 2A (Homo sapiens) (UniProt P28223); experiment: 5-hydroxytryptamine receptor 2A (HTR2A) small molecule antagonists, cell-based qHTS assay (AID 1963586); further: nearly all actives have a fitted effect of over 45% in size
Sequence of 5-hydroxytryptamine receptor 2A (Homo sapiens) (P28223 whole entry, looked up): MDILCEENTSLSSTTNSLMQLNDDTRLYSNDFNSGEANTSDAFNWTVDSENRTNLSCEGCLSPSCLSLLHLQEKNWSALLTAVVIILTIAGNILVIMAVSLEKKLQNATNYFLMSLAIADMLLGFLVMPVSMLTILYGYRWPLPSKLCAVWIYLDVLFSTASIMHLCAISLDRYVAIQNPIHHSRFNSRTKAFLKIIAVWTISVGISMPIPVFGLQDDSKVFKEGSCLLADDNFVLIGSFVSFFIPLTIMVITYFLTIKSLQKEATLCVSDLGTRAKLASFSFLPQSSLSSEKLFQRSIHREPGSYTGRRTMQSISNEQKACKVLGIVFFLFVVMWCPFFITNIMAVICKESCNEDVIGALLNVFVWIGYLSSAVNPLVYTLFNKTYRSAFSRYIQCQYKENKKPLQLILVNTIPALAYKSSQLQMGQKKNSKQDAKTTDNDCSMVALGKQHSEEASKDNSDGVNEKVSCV
Procedure, shortened: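 Antagonist-mode intracellular calcium assay: DOI (4 nM) added after 5 min compound pre-incubation at room temperature to dye-loaded HTR2A-CHO cells. Fluorescence followed for 3 min, sampled every second.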

[13] = biological target: 5-hydroxytryptamine receptor 2A (Homo sapiens) (UniProt P28223); experiment: 5-hydroxytryptamine receptor 2A (HTR2A) small molecule agonists, cell-based qHTS assay (AID 1963587); further: nearly all actives have a fitted effect of over 30% in size
Procedure, shortened: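 HTR2A-CHO cells, plated 18 h at 37 C/5% CO2, dye-loaded 1 h at 37 C; compounds in DMSO added by pin tool (agonist mode). Intracellular calcium flux read as kinetic fluorescence on FDSS over 2 min at 1 s intervals.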

[14] = biological target: Muscarinic acetylcholine receptor M1 (Homo sapiens) (UniProt P11229); experiment: Cholinergic receptor muscarinic 1 (CHRM1) small molecule antagonists, cell-based qHTS assay (AID 1963588); further: nearly all actives have a fitted effect of over 40% in size
Sequence of Muscarinic acetylcholine receptor M1 (Homo sapiens) (P11229 whole entry, looked up): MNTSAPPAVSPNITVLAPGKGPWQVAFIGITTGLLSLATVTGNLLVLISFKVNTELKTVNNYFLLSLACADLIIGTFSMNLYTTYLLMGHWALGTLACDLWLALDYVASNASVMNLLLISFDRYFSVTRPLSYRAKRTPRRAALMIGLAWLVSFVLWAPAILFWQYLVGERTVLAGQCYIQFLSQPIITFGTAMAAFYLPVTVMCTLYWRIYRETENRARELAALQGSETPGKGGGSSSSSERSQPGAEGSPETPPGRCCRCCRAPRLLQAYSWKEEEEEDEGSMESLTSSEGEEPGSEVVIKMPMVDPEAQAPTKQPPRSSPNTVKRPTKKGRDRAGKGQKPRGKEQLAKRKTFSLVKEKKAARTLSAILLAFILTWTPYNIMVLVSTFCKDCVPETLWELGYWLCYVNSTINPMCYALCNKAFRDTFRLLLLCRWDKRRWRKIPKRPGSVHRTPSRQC
Procedure, shortened: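 CHRM1-CHO calcium-flux assay, antagonist mode. Cells were seeded 18 h, dye-loaded 1 h at 37 C and given compound for 5 min at RT, then acetylcholine was added at 50nM. FDSS fluorescence was read 3 min; 15 concentrations, three runs.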

[15] = biological target: Muscarinic acetylcholine receptor M1 (Homo sapiens) (UniProt P11229); experiment: Cholinergic receptor muscarinic 1 (CHRM1) small molecule agonists, cell-based qHTS assay (AID 1963589); further: nearly all actives have a fitted effect of over 35% in size
Procedure, shortened: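 CHO cells stably expressing human CHRM1, seeded 18 h at 37 C/5% CO2, dye-loaded 1 h at 37 C, then given compound in agonist mode; intracellular calcium fluorescence read kinetically at 1 s intervals. Fifteen concentrations, three independent runs.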

[16] = cAMP Responsive Elements (CRE) small molecule agonists, cell-based qHTS assay (AID 1963590)
Procedure, shortened: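 CRE-bla HEK 293T cells in DMEM with 10% dialyzed FBS, NEAA, pyruvate and 25 mM HEPES were plated 18 h at 37 C/5% CO2, then exposed to compounds in DMSO for 3 h before LiveBLAzer B/G FRET substrate addition.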

[17] = biological target: Beta-2 adrenergic receptor (Homo sapiens) (UniProt P07550); experiment: Adrenergic beta2 receptor (ADRB2) small molecule antagonists, cell-based qHTS assay (AID 1963592); further: series mostly up to about 92 µM; nearly all actives have a fitted effect of over 50% in size
Sequence of Beta-2 adrenergic receptor (Homo sapiens) (P07550 whole entry, looked up): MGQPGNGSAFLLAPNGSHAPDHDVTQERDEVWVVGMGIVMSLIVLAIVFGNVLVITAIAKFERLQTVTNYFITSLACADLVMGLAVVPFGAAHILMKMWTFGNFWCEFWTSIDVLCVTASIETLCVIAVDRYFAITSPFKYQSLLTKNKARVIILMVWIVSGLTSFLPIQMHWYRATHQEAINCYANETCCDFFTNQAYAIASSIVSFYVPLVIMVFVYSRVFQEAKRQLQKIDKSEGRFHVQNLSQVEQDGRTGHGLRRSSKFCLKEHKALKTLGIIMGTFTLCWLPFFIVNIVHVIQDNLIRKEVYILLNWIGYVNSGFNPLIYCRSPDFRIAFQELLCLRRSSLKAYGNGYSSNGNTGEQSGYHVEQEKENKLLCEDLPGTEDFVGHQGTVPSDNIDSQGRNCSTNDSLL
Procedure, shortened: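 Cells (CHO, stable ADRB2 overexpression) incubated 18-20hr at 37C; compounds added from DMSO; agonist mix (1nM isoproterenol, 100uM IBMX, 25uM Ro-20-1724) added; 0.5hr RT; d2-cAMP and anti-cAMP-cryptate added; 1hr RT; 665/615 nm read.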

[18] = biological target: D(2) dopamine receptor (Homo sapiens) (UniProt P14416); experiment: Dopamine D2 receptor (DRD2) small molecule agonists, cell-based qHTS assay (AID 1963594); further: nearly all actives have a fitted effect of over 35% in size; further: potency means the concentration at half of the fitted maximal effect
Sequence of D(2) dopamine receptor (Homo sapiens) (P14416 whole entry, looked up): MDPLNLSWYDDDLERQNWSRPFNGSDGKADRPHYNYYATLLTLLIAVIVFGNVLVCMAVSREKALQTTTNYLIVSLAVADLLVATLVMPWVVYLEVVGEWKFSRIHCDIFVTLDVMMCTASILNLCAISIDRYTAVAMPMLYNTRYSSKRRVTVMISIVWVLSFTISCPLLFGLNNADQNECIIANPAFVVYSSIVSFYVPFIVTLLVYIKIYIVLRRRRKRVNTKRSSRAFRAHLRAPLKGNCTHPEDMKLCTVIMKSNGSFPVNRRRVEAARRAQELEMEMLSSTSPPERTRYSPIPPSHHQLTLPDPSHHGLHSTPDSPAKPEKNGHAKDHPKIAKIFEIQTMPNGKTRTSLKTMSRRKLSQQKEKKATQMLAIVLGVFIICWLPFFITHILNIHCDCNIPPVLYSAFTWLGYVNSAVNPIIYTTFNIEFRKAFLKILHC
Procedure, shortened: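 HEK293 cells stably expressing DRD2 were cultured 24 h at 37 C, then given Ro20-1724 (0.1 mM final) and compounds for 10 min at room temperature. NKH477 (200nM) was then added for 30 min. cAMP was read by HTRF.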

[19] = biological target: D(2) dopamine receptor (Homo sapiens) (UniProt P14416); experiment: Dopamine D2 receptor (DRD2) small molecule antagonists, cell-based qHTS assay (AID 1963595; active means well fitted inhibition curve with a large enough effect in the signal ratio in the repeat runs, with a control signal flat; the % refers to the signal ratio)
Procedure, shortened: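 HEK293 cells stably expressing DRD2, preincubated with 0.1 mM Ro20-1724 and compounds 10 min, were stimulated with 200 nM NKH477 plus 12 nM quinpirole for 30 min at room temperature; cAMP measured by HTRF (665/620 nm).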

[20] = cAMP Responsive Elements (CRE) small molecule antagonists, cell-based qHTS assay (AID 1963591; active means well fitted inhibition curve with a large enough effect in the signal ratio in the repeat runs, not every such curve was filed as active; the % refers to the signal ratio)
Procedure, shortened: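 CRE-bla HEK293T cells were plated 18 h at 37 °C/5% CO2, pinned with compound in DMSO, then stimulated with NKH477 at 0.25 uM final for 3 h. LiveBLAzer B/G FRET substrate was added and plates incubated 2 h at room temperature.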

Compound	Potency [1]	Potency [2]	Potency [3]	outcome [4]	outcome [5]	Potency [6]	Potency [7]	Potency [8]	Potency [9]	Potency [10]	Potency [11]	Potency [12]	Potency [13]	Potency [14]	Potency [15]	Potency [16]	Potency [17]	Potency [18]	Potency [19]	Potency [20]
C/C(=N/NC(=O)c1ccncc1)C(=O)O	inactive	inactive	inactive	inactive	inactive	inactive	inactive	inactive	inactive	inactive	inactive	inactive	inactive	inactive	inactive	inactive	inactive	inactive	inactive	
CO/N=C(\C(=O)O)c1csc(NC(=O)CCl)n1	inactive	inactive	inactive	inactive	inactive	inactive	inactive	inactive	inactive	inactive	inactive	inactive	inactive	inactive	inactive		inactive	inactive	inactive	inactive
C=C(C)C(=O)OCCN(C)C	inactive	inactive	inactive	inactive	inactive	inactive	inactive	inactive	inactive	inactive	inactive	inactive	inactive	inactive	inactive		inactive	inactive	inactive	inactive
Nc1ccccc1S(=O)(=O)c1ccccc1	inactive	inactive	inactive	inactive	inactive	inactive	inactive	inactive	inactive	inactive	inactive	inactive	inactive	inactive	inactive	inactive	inactive	inactive	inactive	
Cc1cnc(C)c(C)n1	inactive	inactive	inactive	inactive	inactive	inactive	inactive	inactive	inactive	inactive	inactive	inactive	inactive	inactive	inactive		inactive	inactive	inactive	inactive
COC(C)(OC)OC	inactive	inactive	inactive	inactive	inactive	inactive	inactive	inactive	inactive	inactive	inactive	inactive	inactive	inactive	inactive	inactive	inactive	inactive	inactive	
CCCCCc1ccc(Cl)cc1	inactive	inactive	inactive	inactive	inactive	inactive	inactive	inactive	inactive	inactive	inactive	inactive	inactive	inactive	inactive	inactive	inactive	inactive	inactive	
CCN(Cc1c(F)cccc1Cl)c1c([N+](=O)[O-])cc(C(F)(F)F)cc1[N+](=O)[O-]	inactive	15.4 µM (active)	inactive	inactive	inactive	inactive	inactive	inactive	inactive	25.7 µM (active)	inactive	inactive	inactive	inactive	inactive		inactive	inactive	inactive	inactive
C[C@@H](CN1CC(=O)NC(=O)C1)N1CC(=O)NC(=O)C1	inactive	inactive	inactive	inactive	inactive	inactive	inactive	inactive	inactive	inactive	inactive	inactive	inactive	inactive		inactive		inactive	inactive	inactive
O=C1CCCC(=O)C1	inactive	inactive	inactive	inactive	inactive	inactive	inactive	inactive	inactive	inactive	inactive	inactive	inactive	inactive		inactive	inactive	inactive	inactive	inactive
O=C(O)c1cc(O)c2c(c1)C(=O)c1cccc(O)c1C2=O	inactive	inactive	inactive	inactive	inactive	inactive	inactive	inactive	inactive	inactive	inactive	inactive	inactive	inactive	inactive		inactive	inactive	inactive	
CCOC(=O)Oc1ccc(CCNC(=O)[C@H](CCSC)NC(C)=O)cc1OC(=O)OCC	inactive	inactive	inactive	inactive	inactive	inactive	inactive	inactive	inactive	inactive	inactive	inactive	inactive	inactive		inactive	inactive	2.37 µM (active)	inactive	inactive
CCC(CO)(CO)[N+](=O)[O-]	inactive	inactive	inactive	inactive	inactive	inactive	inactive	inactive	inactive	inactive	inactive	inactive	inactive	inactive		inactive	inactive	inactive		
CCCCNc1c(C(=O)OCC)c(C)nc2c1cnn2CC	inactive	inactive	inactive	inactive	inactive	inactive	inactive	inactive	inactive	inactive	inactive	inactive	inactive	inactive	inactive		inactive	inactive	inactive	
O=C(O)c1cc(Cl)cc(Cl)c1	inactive	inactive	inactive	inactive	inactive	inactive	inactive	inactive	inactive	inactive	inactive	inactive	inactive	inactive	inactive		inactive	inactive	inactive	
